Results on seven compounds are retold here after PubChem BioAssay (Tox21).

Test [1] can be described thus: qHTS assay to identify small molecule antagonists of the sonic hedgehog signaling (Shh) pathway (AID 1259369). Also: nearly all actives have a fitted effect of over 45% in size. Also: potency is read from the fitted curve at half-maximal effect. The essentials: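 Stable Gli1-Luc reporter NIH/3T3 clone; quantitative HTS in stimulated mode with conditioned medium. Luminescence measured after 24hr compound treatment at 37 C.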
Test [2] deals with Estrogen receptor beta (Homo sapiens) (UniProt Q92731). As to the kind of experiment: qHTS assay to identify small molecule agonists of the estrogen receptor beta (ER-beta) signaling pathway (AID 1259377; active = well fitted activation curve with a large enough effect in the signal ratio in the repeat runs, not every such curve was filed as active; the % refers to the signal ratio). The method in brief: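 Measured by fluorescence intensity from a B/G FRET beta-lactamase substrate (2 h, room temperature) in ER-beta-UAS-bla HEK293T cells treated with DMSO-dissolved compounds for 16 hr at 37C and 5% CO2.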
Chain of Estrogen receptor beta (Homo sapiens) (Q92731 whole entry, looked up): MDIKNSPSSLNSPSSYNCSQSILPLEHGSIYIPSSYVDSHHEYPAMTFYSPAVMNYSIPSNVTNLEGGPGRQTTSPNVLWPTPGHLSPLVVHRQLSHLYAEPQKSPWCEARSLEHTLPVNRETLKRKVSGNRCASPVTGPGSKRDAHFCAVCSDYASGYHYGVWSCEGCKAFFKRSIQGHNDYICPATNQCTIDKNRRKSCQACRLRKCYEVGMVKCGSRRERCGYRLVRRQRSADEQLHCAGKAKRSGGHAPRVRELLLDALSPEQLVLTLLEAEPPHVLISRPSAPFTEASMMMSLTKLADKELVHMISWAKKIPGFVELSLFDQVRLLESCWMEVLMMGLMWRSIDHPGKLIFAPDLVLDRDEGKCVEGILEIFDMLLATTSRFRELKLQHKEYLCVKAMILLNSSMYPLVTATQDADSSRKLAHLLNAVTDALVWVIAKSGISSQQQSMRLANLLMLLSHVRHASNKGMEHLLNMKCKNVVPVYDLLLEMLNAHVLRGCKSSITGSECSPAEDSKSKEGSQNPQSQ

The target is the same in test [3]. The experiment in a line: qHTS assay to identify small molecule antagonists of the estrogen receptor beta (ER-beta) signaling pathway (AID 1259378; active = well fitted inhibition curve with a large enough effect in the signal ratio in the repeat runs, not every such curve was filed as active; the % refers to the signal ratio). The essentials:
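Antagonist mode: compounds added to beta-lactamase reporter HEK293T ER-beta-UAS cells stimulated with E2 (1nM final), 16 hr at 37C. LiveBLAzer B/G FRET substrate, 2 hours room temperature, fluorescence read-out.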
For orientation: In qHTS, concentration-response curves come from the screen itself.

Test [4] is described as follows: qHTS assay to identify small molecule agonists of the androgen receptor (AR) signaling pathway in the presence of an antagonist - cell viability counter screen (AID 1259379; active = well fitted curve in the direction sought with a large enough effect in the repeat runs; an effect the other way counts as inactive or inconclusive;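 also: MDA-kb2 human breast cancer cells carrying an MMTV luciferase reporter; series mostly up to about 92 µM; nearly all actives have a fitted effect of over 25% in size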). The method in brief: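 Nilutamide-containing (3.0uM final) MDA-kb2 cultures, 3,000 cells/well, were treated with compounds across 15 concentrations. After 16 hr at 37C with no CO2, cell viability was determined by CellTiter-Fluor fluorescence in the luciferase assay wells.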

Test [5] in a line: qHTS assay to identify small molecule agonists of the estrogen receptor beta (ER-beta) signaling pathway - cell viability counter screen (AID 1259380; active = well fitted curve in the direction sought with a large enough effect in the repeat runs; an effect the other way counts as inactive or inconclusive; also: nearly all actives have a fitted effect of over 30% in size). The essentials:
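Steps: plate ER-beta-UAS-bla HEK293T cells, rest 6 hr; add compounds in DMSO; incubate 16 hr at 37C, 5% CO2; add FRET substrate 2 hr; add CellTiter-Glo, wait 30 min at room temperature; read luminescence.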

Test [6] is described as follows: qHTS assay to identify small molecule antagonists of the estrogen receptor beta (ER-beta) signaling pathway - cell viability counter screen (AID 1259382; active = well fitted curve in the direction sought with a large enough effect in the repeat runs; an effect the other way counts as inactive or inconclusive;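 also: HEK293T cells carrying ER-beta-UAS-bla reporter stimulated with estradiol; series mostly up to about 92 µM; nearly all actives have a fitted effect of over 55% in size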). The method in brief:
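Viability is scored by CellTiter-Glo luminescence (30 min, room temperature) in ER-beta-UAS-bla HEK293T wells already read for reporter fluorescence. Compound exposure lasts 16 hr at 37C alongside 1nM 17-beta-estradiol in charcoal-stripped serum medium.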

Test [7] addresses Estrogen receptor (Homo sapiens) (UniProt P03372). As to the kind of experiment: qHTS assay to identify small molecule agonists of the estrogen receptor alpha (ER-alpha) signaling pathway in the presence of an antagonist (AID 1259383). Also: top concentration of the series differs between compounds; nearly all actives have a fitted effect of over 15% in size. The essentials:
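Readout was ERE-driven luciferase luminescence in VM7Luc4E2 cells, which express full-length ER-alpha endogenously. Compounds were tested at 15 concentrations for 22hr alongside 10.0nM ICI-182,780 (final concentration).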

A short description of test [8]: qHTS assay to identify small molecule agonists or antagonists of the thyroid stimulating hormone receptor (TSHR) signaling pathway - wild type cell line counter screen (AID 1259384). The essentials: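 Counter screen in untransfected Hek293: compounds (15-point titration, triplicate) plus phosphodiesterase inhibitor Ro20-1724 added after 18 h plating; 30 min RT. Intracellular cAMP via competitive d2/cryptate immunoassay, 1 h incubation.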

Test [9] concerns the target Thyrotropin receptor (Homo sapiens) (UniProt P16473). The experiment in a line: qHTS assay to identify small molecule antagonists of the thyroid stimulating hormone receptor (TSHR) signaling pathway (AID 1259385). Also: nearly all actives have a fitted effect of over 20% in size. Also: potency is read from the fitted curve at half-maximal effect. The method in brief:
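Antagonist mode: compound-treated TSHR-expressing HEK293 cells were stimulated with 1.5 ng/mL TSH (final) in presence of Ro20-1724 for 30 min at RT. HTRF cAMP detection after 1 h; each compound tested at 15 concentrations, triplicate.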

Test [10] in a line: qHTS assay to identify small molecule agonists of the estrogen receptor alpha (ER-alpha) signaling pathway in the presence of an antagonist - cell viability counter screen (AID 1259386; active = well fitted curve in the direction sought with a large enough effect in the repeat runs; an effect the other way counts as inactive or inconclusive;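 also: series mostly up to about 92 µM; cells exposed to compounds for 22 h at 37 °C before the viability read; nearly all actives have a fitted effect of over 30% in size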). The essentials: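 In this counter screen, compound effects on VM7Luc4E2 viability were tested in the presence of the antagonist ICI-182,780 at 10.0nM final. Compounds were dosed at 15 concentrations, exposure lasted 22hr, and the CellTiter-Fluor signal was read.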

Test [11] addresses Progesterone receptor (Homo sapiens) (UniProt P06401). As to the kind of experiment: qHTS assay to identify small molecule agonists of the progesterone receptor (PR) signaling pathway (AID 1346784). Also: nearly all actives have a fitted effect of over 30% in size. The essentials:
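The screen uses PR-UAS-bla HEK 293T cells in charcoal-stripped serum (2%). Compounds are applied for 16 hr at 37C after a 6 hr pre-incubation, and reporter activity is detected with a FRET beta-lactamase substrate after 2 hr at room temperature.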

The target is the same in test [12]. The experiment in a line: qHTS assay to identify small molecule antagonists of the progesterone receptor (PR) signaling pathway (AID 1346795; active = well fitted inhibition curve with a large enough effect in the signal ratio in the repeat runs, not every such curve was filed as active; the % refers to the signal ratio). The method in brief: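 After 6 hr plating at 37C in 2% stripped-serum medium, PR-UAS-bla HEK293T cells got compounds, then 1 nM R5020. Sixteen hours later, LiveBLAzer substrate was applied for 2 hr at room temperature and fluorescence was recorded.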

Test [13] can be described thus: qHTS assay to identify small molecule antagonists of the progesterone receptor (PR) signaling pathway - cell viability counter screen (AID 1346798; active = well fitted curve in the direction sought with a large enough effect in the repeat runs; an effect the other way counts as inactive or inconclusive; also: series mostly up to about 92 µM; nearly all actives have a fitted effect of over 50% in size). The method in brief: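 Viability was determined by ATP-based luminescence (CellTiter-Glo) in PR-UAS-bla HEK293T cells cultured in 2% charcoal-stripped serum and incubated 16 hr with compounds under R5020 stimulation.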

Test [14] in a line: qHTS assay to identify small molecule agonists of the progesterone receptor (PR) signaling pathway - cell viability counter screen (AID 1346799). Also: nearly all actives have a fitted effect of over 45% in size. The essentials: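 Viability was scored by ATP luminescence (CellTiter-Glo, 30 min, room temperature) in the same wells used for the reporter readout, after 16 hr compound exposure of PR-UAS-bla HEK293T cells.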
Test [15] in a line: qHTS assay to identify small molecule antagonists of the TGF-beta/Smad signaling pathway - cell viability counter screen (AID 1346824; active = well fitted curve in the direction sought with a large enough effect in the repeat runs; an effect the other way counts as inactive or inconclusive; also: nearly all actives have a fitted effect of over 50% in size). The essentials:
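Cytotoxicity counter-screen run in the same wells as the beta-lactamase Smad reporter read: CellTiter-Glo luminescence after 30 min at room temperature. HEK 293T SBE-bla cells had 5 hr compound exposure at 37 C with TGF-beta1 (0.25 ng/mL stock).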

Test [16] can be described thus: qHTS assay to identify small molecule agonists of the TGF-beta/Smad signaling pathway - cell viability counter screen (AID 1346829; active = well fitted curve in the direction sought with a large enough effect in the repeat runs; an effect the other way counts as inactive or inconclusive; also: top concentration of the series differs between compounds; nearly all actives have a fitted effect of over 45% in size). The essentials: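 Here the cytotoxicity of library compounds is measured in SBE-bla HEK 293T cells treated for 5 hr, using CellTiter-Glo added to wells already read for the beta-lactamase reporter.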
Test [17] can be described thus: qHTS assay to identify small molecule agonists of the TGF-beta/Smad signaling pathway (AID 1346859; active = well fitted activation curve with a large enough effect in the signal ratio in the repeat runs, not every such curve was filed as active; the % refers to the signal ratio; also: series mostly up to about 77 µM). The essentials: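 Dual-wavelength fluorescence (460/530 nm emission) quantified beta-lactamase expression under the Smad binding element in HEK 293T cells following 5 hr compound treatment at 37 C.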
Test [18] has as its target Thyrotropin-releasing hormone receptor (Homo sapiens) (UniProt P34981). The experiment in a line: qHTS assay to identify small molecule agonists of the thyrotropin-releasing hormone receptor (TRHR) signaling pathway (AID 1346891).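 Also: HEK293 cells expressing TRHR with calcium dye readout; series mostly up to about 58 µM.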 The method in brief:
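Kinetic fluorescence (3 min, 1 s intervals) reported intracellular calcium after compound transfer onto TRHR-Hek293 cells pre-loaded with dye for 2 h at 37 °C.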

Test [19] shares this target. The experiment in a line: qHTS assay to identify small molecule antagonists of the thyrotropin-releasing hormone receptor (TRHR) signaling pathway (AID 1346877; active = well fitted inhibition curve with a large enough effect in the repeat runs, not every such curve was filed as active; also: series mostly up to about 51 µM). The essentials:
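Kinetic fluorescence (3 min, 1 s resolution) following stimulation with TRH at 1 nM final; HEK293 cells bearing human TRHR; 5 min compound preincubation at RT; concentration-response over 15 points, triplicates.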

In test [20] the target is Androgen receptor (Homo sapiens) (UniProt P10275). The experiment in a line: qHTS assay to identify small molecule agonists of the androgen receptor (AR) signaling pathway in the presence of an antagonist (AID 1259381). Also: nearly all actives have a fitted effect of over 15% in size. The essentials:
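Reporter-gene luminescence from MDA-kb2 cells exposed 16hr at 37C (0% CO2) to 15-point compound titrations with 3.0uM final nilutamide as AR antagonist.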

Unmarked numbers belong to inactive results. Results filed as inconclusive are left out. Active and inactive are the calls of the source. Unless noted, calls follow the shape of the full dose curve.
% is scaled to controls: 0 for no effect and ±100 for the full control effect.

Chain of Androgen receptor (Homo sapiens) (P10275 whole entry, looked up): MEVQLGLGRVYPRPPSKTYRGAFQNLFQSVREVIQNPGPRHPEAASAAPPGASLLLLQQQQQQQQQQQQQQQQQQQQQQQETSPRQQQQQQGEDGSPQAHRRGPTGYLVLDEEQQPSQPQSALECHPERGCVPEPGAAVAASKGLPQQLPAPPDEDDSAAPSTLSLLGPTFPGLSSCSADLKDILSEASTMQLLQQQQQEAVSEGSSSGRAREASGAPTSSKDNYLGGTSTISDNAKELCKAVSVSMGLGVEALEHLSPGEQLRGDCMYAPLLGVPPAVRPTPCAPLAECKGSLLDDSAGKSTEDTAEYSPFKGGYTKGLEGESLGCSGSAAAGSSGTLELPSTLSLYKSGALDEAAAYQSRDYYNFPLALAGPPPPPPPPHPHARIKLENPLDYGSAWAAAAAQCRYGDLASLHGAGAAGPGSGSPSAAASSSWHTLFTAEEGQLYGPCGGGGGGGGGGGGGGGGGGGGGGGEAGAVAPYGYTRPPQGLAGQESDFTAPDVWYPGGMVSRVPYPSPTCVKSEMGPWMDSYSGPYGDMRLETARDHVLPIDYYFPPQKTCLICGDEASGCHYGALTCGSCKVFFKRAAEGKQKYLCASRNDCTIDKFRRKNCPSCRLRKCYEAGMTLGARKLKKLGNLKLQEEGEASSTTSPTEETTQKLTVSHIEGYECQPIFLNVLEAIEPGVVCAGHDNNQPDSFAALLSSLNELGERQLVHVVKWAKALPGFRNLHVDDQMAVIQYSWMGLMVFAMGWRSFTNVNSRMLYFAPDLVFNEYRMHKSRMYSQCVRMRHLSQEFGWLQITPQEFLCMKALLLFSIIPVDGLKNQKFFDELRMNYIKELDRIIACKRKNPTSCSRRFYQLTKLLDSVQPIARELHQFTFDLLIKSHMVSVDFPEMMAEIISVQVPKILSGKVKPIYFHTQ
Chain of Estrogen receptor (Homo sapiens) (P03372 whole entry, looked up): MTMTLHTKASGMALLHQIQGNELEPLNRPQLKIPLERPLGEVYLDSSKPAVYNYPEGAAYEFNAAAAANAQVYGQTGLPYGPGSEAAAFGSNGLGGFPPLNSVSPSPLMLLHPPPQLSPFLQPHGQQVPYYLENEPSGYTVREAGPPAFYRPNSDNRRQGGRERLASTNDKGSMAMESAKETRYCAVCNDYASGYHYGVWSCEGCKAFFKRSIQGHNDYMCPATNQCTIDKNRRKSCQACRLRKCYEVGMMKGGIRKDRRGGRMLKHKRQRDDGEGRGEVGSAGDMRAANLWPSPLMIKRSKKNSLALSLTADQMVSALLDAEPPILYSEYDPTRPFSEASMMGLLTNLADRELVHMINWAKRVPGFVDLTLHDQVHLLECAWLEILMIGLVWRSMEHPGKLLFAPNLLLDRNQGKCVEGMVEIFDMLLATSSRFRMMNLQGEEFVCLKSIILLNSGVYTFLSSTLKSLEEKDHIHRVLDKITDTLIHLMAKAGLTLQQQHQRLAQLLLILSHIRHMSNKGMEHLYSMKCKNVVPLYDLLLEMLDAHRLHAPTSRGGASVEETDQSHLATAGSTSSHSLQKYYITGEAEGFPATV
Chain of Progesterone receptor (Homo sapiens) (P06401 whole entry, looked up): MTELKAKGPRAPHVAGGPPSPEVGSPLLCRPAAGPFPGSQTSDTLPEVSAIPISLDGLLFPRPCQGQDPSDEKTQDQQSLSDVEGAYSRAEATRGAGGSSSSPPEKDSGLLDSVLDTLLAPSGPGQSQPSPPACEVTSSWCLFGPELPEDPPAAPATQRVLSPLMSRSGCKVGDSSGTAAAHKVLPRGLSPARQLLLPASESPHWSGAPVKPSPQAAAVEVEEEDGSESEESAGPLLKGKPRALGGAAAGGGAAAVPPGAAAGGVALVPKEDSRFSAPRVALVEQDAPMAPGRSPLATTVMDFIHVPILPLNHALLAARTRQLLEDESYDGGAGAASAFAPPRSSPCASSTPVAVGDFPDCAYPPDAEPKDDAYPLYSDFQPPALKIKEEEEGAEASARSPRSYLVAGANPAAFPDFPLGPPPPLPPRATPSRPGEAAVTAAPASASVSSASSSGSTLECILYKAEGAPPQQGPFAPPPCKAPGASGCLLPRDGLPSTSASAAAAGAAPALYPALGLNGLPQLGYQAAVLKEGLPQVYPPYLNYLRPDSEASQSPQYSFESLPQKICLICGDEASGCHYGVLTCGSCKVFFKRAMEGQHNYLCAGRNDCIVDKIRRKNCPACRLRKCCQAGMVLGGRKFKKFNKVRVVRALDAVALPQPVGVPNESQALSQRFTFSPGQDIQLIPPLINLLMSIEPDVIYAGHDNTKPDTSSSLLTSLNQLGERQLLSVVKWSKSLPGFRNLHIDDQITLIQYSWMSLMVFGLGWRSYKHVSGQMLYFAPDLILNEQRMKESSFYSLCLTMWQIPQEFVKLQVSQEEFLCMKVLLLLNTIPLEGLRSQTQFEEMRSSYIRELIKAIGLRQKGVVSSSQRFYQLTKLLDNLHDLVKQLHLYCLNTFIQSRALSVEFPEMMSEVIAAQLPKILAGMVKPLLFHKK
Chain of Thyrotropin receptor (Homo sapiens) (P16473 whole entry, looked up): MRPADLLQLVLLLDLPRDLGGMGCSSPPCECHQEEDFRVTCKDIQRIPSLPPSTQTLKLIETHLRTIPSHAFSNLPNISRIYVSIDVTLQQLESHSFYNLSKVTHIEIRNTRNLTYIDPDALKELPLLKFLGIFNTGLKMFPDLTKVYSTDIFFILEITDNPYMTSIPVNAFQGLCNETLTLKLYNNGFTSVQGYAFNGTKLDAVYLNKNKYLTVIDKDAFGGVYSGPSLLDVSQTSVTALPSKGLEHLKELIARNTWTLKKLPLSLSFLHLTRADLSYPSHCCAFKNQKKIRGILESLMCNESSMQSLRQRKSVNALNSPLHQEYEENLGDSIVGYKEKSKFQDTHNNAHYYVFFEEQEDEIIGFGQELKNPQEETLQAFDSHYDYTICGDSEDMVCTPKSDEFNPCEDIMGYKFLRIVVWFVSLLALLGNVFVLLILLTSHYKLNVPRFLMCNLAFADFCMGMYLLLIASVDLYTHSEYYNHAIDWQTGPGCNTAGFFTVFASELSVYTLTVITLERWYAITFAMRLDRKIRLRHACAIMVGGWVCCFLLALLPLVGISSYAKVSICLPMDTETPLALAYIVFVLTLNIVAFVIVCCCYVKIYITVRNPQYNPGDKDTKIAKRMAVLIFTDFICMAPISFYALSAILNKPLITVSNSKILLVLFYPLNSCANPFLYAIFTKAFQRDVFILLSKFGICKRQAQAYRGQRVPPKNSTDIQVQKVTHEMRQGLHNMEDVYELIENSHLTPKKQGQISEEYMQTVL
Chain of Thyrotropin-releasing hormone receptor (Homo sapiens) (P34981 whole entry, looked up): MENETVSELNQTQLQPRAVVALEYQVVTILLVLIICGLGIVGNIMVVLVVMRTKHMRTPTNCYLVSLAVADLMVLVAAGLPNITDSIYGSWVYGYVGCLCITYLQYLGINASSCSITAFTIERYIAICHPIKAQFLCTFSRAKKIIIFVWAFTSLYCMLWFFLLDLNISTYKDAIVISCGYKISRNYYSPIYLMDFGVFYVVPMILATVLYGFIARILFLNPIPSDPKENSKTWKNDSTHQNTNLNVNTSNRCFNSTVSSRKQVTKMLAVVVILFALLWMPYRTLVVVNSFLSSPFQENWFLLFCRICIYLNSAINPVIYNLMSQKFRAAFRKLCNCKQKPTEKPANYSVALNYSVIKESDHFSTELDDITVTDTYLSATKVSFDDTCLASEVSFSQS

For `NC(N)=NCCC[C@H](N)C(=O)O`, the activity change, negative = inhibition is 18.9% [at 8.39 µM] in test [1], -0.191% [at 8.39 µM] in [9] and 7.3% [at 8.39 µM] in [12]. Moreover, the activation was -0.985% [at 8.39 µM] in [2]; -0.001% [at 8.39 µM] in test [7]; -0.127% [at 8.39 µM] in [11]; 2.75% [at 6.97 µM] in [17]; 0.134% [at 5.23 µM] in test [18]. Moreover, in [3], the activity, negative = inhibition is 14.4% [at 8.39 µM]. The activity change, negative = cytotoxicity is 2.11% [at 8.39 µM] in test [4]; 6.72% [at 8.39 µM] in test [5]; 6.28% [at 8.39 µM] in test [6]; 0.856% [at 8.39 µM] in test [10]; -0.687% [at 8.39 µM] in test [13]; -1.33% [at 8.39 µM] in test [14]. Also, the activity change, negative = cytotoxicity in test [16] was 6.19% [at 6.97 µM]. The cAMP activity change in [8] is -11% [at 8.39 µM, hits give high values]. For the same compound, the viability change, negative = cytotoxic in test [15] is 7.48% [at 6.97 µM].

As to `Cc1ncc(CO)c(C=O)c1O`, the Potency result in [1], in test [2], in [3], in test [4], in test [5] and in test [6] was “inactive” throughout. Also, the Potency entry in test [7], in test [8], in [9], in test [10], in test [11] and in [12] was “inactive” throughout. Further, the Potency result in test [13], in test [14], in test [15], in [17] and in [18] was “inactive” in each case. For the same compound, the compound was classed as inactive in [16] and in test [19].

As for `O=C1CCCCCCCCCCCC(=O)OCCO1`, the Potency entry in test [1], in test [2], in [3], in test [4], in [5] and in [20] was “inactive” each time. Besides, the Potency result in test [6], in test [7], in [8], in test [10], in [11] and in [12] was “inactive” each time. The Potency entry in test [15], in [17] and in test [18] was “inactive” each time. Moreover, the compound was called inactive in test [16] and in [19].

Consider `NCc1ccccc1Sc1ccccc1CO`, for which the Potency entry in [1], in [2], in test [3], in test [4], in test [5] and in test [20] was “inactive” throughout. Further, the Potency result in test [6], in test [7], in [8], in [10], in test [11] and in [12] was “inactive” in each case. The Potency result in test [13], in test [14], in test [15], in [17] and in test [18] was “inactive” each time. The result in test [16] and in test [19] was inactive.

Take `CC(CC=O)c1ccccc1` (configuration not stated): in test [1], the Potency was 54.5 µM (active). Moreover, the Potency result in [2], in test [3], in test [4], in test [5], in [6] and in [7] was “inactive” in each case. The Potency entry in [8], in test [9], in test [10], in test [11], in test [13] and in test [14] was “inactive” throughout. The Potency result in test [15], in [17] and in [18] was “inactive” in each case. The compound was called inactive in test [16] and in test [19].

Consider `O=C(Cl)c1cc(C(=O)Cl)cc(C(=O)Cl)c1`, for which the Potency result in [1], in test [2], in test [3], in test [4], in test [5] and in [7] was “inactive” each time. Moreover, the Potency entry in test [8], in test [10], in test [14], in test [15] and in test [17] was “inactive” each time. The Potency in [9] was 68.6 µM (active). Further, the outcome in test [16] and in [19] was inactive.

Consider `NCCCN1CCOCC1`, for which the Potency result in test [1], in [2], in [3], in test [4], in test [5] and in test [20] was “inactive” each time. Further, the Potency entry in test [7], in [8], in test [10], in [11], in test [12] and in test [13] was “inactive” in each case. The Potency entry in test [14], in [15], in test [17] and in [18] was “inactive” in each case. The call in test [16] was inactive.
